Source: PubChem BioAssay
CXXC DNA block = inhibitors of human MLL CXXC domain-DNA interaction | Q03164 | MLL-CXXC / FITC-HOXA9 DNA fluorescence polarization | Potency, µM (titrated, usually from 115 µM), hits mostly inhibitors | actives 0.037% (n = 290,000) | AID 2662; active means well fitted inhibition curve with a large enough effect in the polarisation, with a control signal flat, not every such curve was filed as active; inconclusive means small, poorly fitted or top-dose-only effect, or effect the other way, or a change in a side signal; inactive means no such curve, though single readings can be large or run the other way; the % refers to the polarisation
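Fluorescence polarization: 7 uM MLL-CXXC (stock) preincubated 5 min with compounds, then 50 nM fluorescein-HOX-A9 DNA (stock) added; 30 min ambient. Buffer 50 mM Tris-HCl pH 7.5, 50 mM NaCl, 1 mM DTT, 0.05% BSA.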
Menin MLL FP TR = displaces Texas Red mutant MLL peptide from human menin; O00255; Menin + Texas Red MLL mutant peptide, fluorescence polarization; Potency, µM (series often up to 61.6 µM), most hits filed as inhibitors; actives 0.23% (n = 270,000); active means well fitted inhibition curve with a large enough effect in the polarisation, with a control signal flat, not every such curve was filed as active; inconclusive means small, poorly fitted or top-dose-only effect, or effect the other way, or a change in a side signal; inactive means no such curve, though single readings can be large or run the other way; the % refers to the polarisation
MBNL1 CUG block = MBNL1-poly(CUG) RNA binding inhibition. Q9NR56. TR-FRET MBNL1-His/biotin-(CUG)12 binding, 665/545 ratio. Potency, µM (titrated, usually from 57.5 µM), usual class: inhibitors. actives 0.036% (n = 280,000). AID 2675; active means well fitted inhibition curve with a large enough effect in the signal ratio, with a control signal flat, not every such curve was filed as active; inconclusive means small, poorly fitted or top-dose-only effect, or effect the other way, or a change in a side signal; inactive means no such curve, though single readings can be large or run the other way; the % refers to the signal ratio
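TR-FRET between His-tagged MBNL1 and biotin-(CUG)12 RNA, detected with Tb anti-His antibody (0.055 ng/ul) and streptavidin-XL665 (5 nM), 60 min at room temperature. Compounds titrated 92 nM to 58 uM; 665/545 nm ratio normalized to buffer and complex controls.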
S-ASM inh = blocks human secretory acid sphingomyelinase; P17405; AID 504937; placental ASM, HMU-PC fluorogenic substrate, 60 min; actives 0.006% (n = 340,000); Potency, µM (titrated, usually from 57.5 µM), most hits filed as inhibitors; active means well fitted inhibition curve with a large enough effect; inconclusive means small, poorly fitted or top-dose-only effect; inactive means no such curve, though single readings can be large or run the other way
Target sequence (P17405 47-631 limits assumed): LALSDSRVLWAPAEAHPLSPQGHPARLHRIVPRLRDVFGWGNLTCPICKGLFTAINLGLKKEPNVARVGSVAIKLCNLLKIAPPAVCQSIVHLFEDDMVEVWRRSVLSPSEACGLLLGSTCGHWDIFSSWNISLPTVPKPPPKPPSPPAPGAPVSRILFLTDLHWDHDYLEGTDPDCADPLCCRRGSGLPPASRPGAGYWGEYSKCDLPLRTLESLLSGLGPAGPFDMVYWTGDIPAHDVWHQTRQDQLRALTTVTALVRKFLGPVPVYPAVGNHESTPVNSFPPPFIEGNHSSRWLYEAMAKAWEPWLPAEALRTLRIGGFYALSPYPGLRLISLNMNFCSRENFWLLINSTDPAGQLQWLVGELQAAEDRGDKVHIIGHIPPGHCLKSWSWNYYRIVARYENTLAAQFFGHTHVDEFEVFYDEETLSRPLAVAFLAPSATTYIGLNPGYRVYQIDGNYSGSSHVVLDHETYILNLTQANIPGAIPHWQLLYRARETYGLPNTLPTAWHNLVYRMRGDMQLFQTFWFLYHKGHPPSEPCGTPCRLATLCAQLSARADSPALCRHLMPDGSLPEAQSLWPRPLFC
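Human placenta-derived ASM enzyme was preincubated with compound for 10 minutes at room temperature, then given fluorogenic substrate HMU-PC0 (9 uM final) for 60 minutes at 37 °C; a pH 10 stop preceded fluorescence reading at Ex 386/Em 447 nm.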
Menin MLL FP FL = displaces fluorescein MLL peptide from human menin; Fluorescence polarization, fluorescein-MLL peptide displacement from menin; FP activity change, % at 61.4 µM; 290,000 tested, under 10 active; active means well fitted curve in the direction sought with a large enough effect in the polarisation, not every such curve was filed as active; inconclusive means small, poorly fitted or top-dose-only effect, or effect the other way, or a change in a side signal; inactive means no such curve, though single readings can be large or run the other way; the % refers to the polarisation
pAkt inh = inhibitors of Akt phosphorylation; Neuro2A IGF-stimulated pAkt S473 HTRF, 20 min; stronger effect = lower value; AID 651550; actives 0.32% (n = 360,000); activity change, % for hits at 50 µM; in the data active means activity change below about -80%; inconclusive means mostly about -51% to -80%
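Neuro2A cells in DMEM with 0.5% FBS, overnight at 37 deg C, given compound at single 50 µM final, then IGF (6 nM final) for 20 min at 37 deg C. Lysed; phospho-Akt Ser473 by HTRF after 24 h, 665/615 ratio.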
A number is an active result; [ ] = another dose, or the depositor's remark. Compounds with a hit are over-represented: about 0.45% of the library has one in this group of screens.

Cc1cc(C)c(C(=O)OCC(=O)NCc2cccs2)c(C)c1 was read as CXXC DNA block inactive, Menin MLL FP TR inactive, MBNL1 CUG block inactive, S-ASM inh inactive, Menin MLL FP FL inactive and pAkt inh inactive.
Screening COc1ccc(S(N)(=O)=O)cc1C(=O)OCCCOC(=O)c1cc(S(N)(=O)=O)ccc1OC returned CXXC DNA block inactive, MBNL1 CUG block inactive, S-ASM inh inactive and pAkt inh inactive.
`CCOC(=O)c1nnn(-c2nonc2N)c1-c1ccc(Cl)cc1` gave CXXC DNA block inactive, Menin MLL FP TR inactive, S-ASM inh inactive, Menin MLL FP FL inactive and pAkt inh inactive.
`CCOC(=O)c1ccc(NC(=O)CC2OCCN(CC)C2=O)cc1` (stereo not drawn) gave CXXC DNA block inactive, Menin MLL FP TR inactive, MBNL1 CUG block inactive, S-ASM inh inactive, Menin MLL FP FL inactive and pAkt inh -118%.
Screening C=CCn1c(=O)n(CCC#N)c(=O)n(CCC#N)c1=O returned CXXC DNA block inactive, Menin MLL FP TR inactive, MBNL1 CUG block inactive, S-ASM inh inactive, Menin MLL FP FL inactive and pAkt inh -99%.
`CCOC(=O)c1c(C)nc2sc3c(c2c1-c1ccc(OC)cc1)NC(c1ccccc1)NC3=O` (stereo not drawn) gave CXXC DNA block inactive, MBNL1 CUG block inactive, S-ASM inh inactive, Menin MLL FP FL inconclusive and pAkt inh inactive.
Screening Cc1cc(C)cc(C(=O)NCC(=O)OCC(=O)N2CCCC2)c1 returned pAkt inh inactive.
CC(C)COCC(O)CCC(=O)NNC(=S)Nc1ccccc1 (stereo not drawn) was read as CXXC DNA block inactive, Menin MLL FP TR inactive, S-ASM inh inactive, Menin MLL FP FL inactive and pAkt inh inactive.
CCOc1ccc(CNC(=O)CCn2c(=O)oc3ccccc32)cc1OC was read as CXXC DNA block inactive, Menin MLL FP TR inactive, MBNL1 CUG block inactive, S-ASM inh inactive, Menin MLL FP FL inactive and pAkt inh -104.6%.
`COc1ccc(NC(=O)CCS(=O)(=O)c2cccc3nonc23)c(OC)c1` gave CXXC DNA block inactive, Menin MLL FP TR inactive, MBNL1 CUG block inconclusive, S-ASM inh inactive, Menin MLL FP FL inactive and pAkt inh -112.7%.
Screening O=C1C2C3c4ccccc4C(c4ccccc43)[C@@H]2C(=O)N1c1nc(-c2ccccc2)cs1 (stereo partly drawn) returned CXXC DNA block inactive, Menin MLL FP TR inconclusive, MBNL1 CUG block inactive, S-ASM inh inactive, Menin MLL FP FL inactive and pAkt inh inactive.
COc1ccc2cc(C#N)c(SCC(=O)NNC(=O)Cc3ccccc3)nc2c1 was read as CXXC DNA block inactive, Menin MLL FP TR 11µM, MBNL1 CUG block inactive, S-ASM inh inactive, Menin MLL FP FL inactive and pAkt inh inactive.
Screening CC(C)(C)C1=Nn2c(nnc2-c2ccccn2)SC1 returned CXXC DNA block inactive, Menin MLL FP TR inactive[11.7 µM], MBNL1 CUG block inactive, S-ASM inh inactive, Menin MLL FP FL inactive and pAkt inh -111%.
For CC1CCCN(C(=O)CCCC(=O)N2CCCC(C)C2)C1 (stereo not drawn) the results were CXXC DNA block inactive, MBNL1 CUG block inactive, S-ASM inh inactive and pAkt inh inactive.
CCc1nccn1S(=O)(=O)c1ccccc1[N+](=O)[O-] was read as CXXC DNA block inactive, Menin MLL FP TR inactive, MBNL1 CUG block inactive, S-ASM inh inactive, Menin MLL FP FL inactive and pAkt inh inactive.
COc1cc2c(cc1OC)CN(C(=S)Nc1ccccc1Cl)CC2 was read as CXXC DNA block inactive, Menin MLL FP TR inactive, MBNL1 CUG block inactive, S-ASM inh inactive, Menin MLL FP FL inactive and pAkt inh inactive.
CCOc1ccc(NC(=O)CN2CCN(CC(=O)c3ccc(OCC)cc3)CC2)cc1 was read as CXXC DNA block inactive, Menin MLL FP TR inactive, MBNL1 CUG block inactive, S-ASM inh inactive, Menin MLL FP FL inactive and pAkt inh inactive.
Screening Clc1ccc(C=Cc2ccccn2)cc1 returned S-ASM inh inactive and pAkt inh inactive.
`CCOC(=O)C1=C(C)NC(=O)NC1c1cc(Br)c(O)c(OC)c1` (stereo not drawn) gave CXXC DNA block inactive, Menin MLL FP TR inactive, MBNL1 CUG block inactive, S-ASM inh inactive, Menin MLL FP FL inactive and pAkt inh -119.6%.
Screening O=c1cc(CSc2nnc(-c3cccnc3)n2-c2ccccc2F)nc2sccn12 returned CXXC DNA block inactive, Menin MLL FP TR inactive, MBNL1 CUG block inactive, S-ASM inh inactive, Menin MLL FP FL inactive and pAkt inh inactive.
CCOC(=O)C1=C(C)N(C2CCCCC2)C(=O)C1 was read as CXXC DNA block inactive, Menin MLL FP TR inactive, MBNL1 CUG block inactive, S-ASM inh inactive, Menin MLL FP FL inactive and pAkt inh -101.2%.
COc1cc(C2C(C(=O)c3ccco3)=C(O)C(=O)N2c2cc(C)on2)cc(Br)c1O (stereo not drawn) was read as CXXC DNA block inactive, Menin MLL FP TR inactive, MBNL1 CUG block inconclusive, S-ASM inh inactive, Menin MLL FP FL inactive and pAkt inh -115%.
For COc1ccccc1OCc1ccc(C(=O)OCC2CCCO2)o1 (stereo not drawn) the results were CXXC DNA block inactive, Menin MLL FP TR inactive, MBNL1 CUG block inactive, S-ASM inh inactive, Menin MLL FP FL inactive and pAkt inh -119.1%.
O=C(NCc1ccccn1)c1ccc(CS(=O)(=O)Cc2ccc(Cl)cc2)o1 was read as CXXC DNA block inactive, Menin MLL FP TR inactive, MBNL1 CUG block inactive, S-ASM inh inactive, Menin MLL FP FL inactive and pAkt inh -126%.
CCN(CC)S(=O)(=O)c1ccc(-c2nnc(SCC(=O)Nc3nnc(C)s3)n2CC)cc1 was read as CXXC DNA block inactive, Menin MLL FP TR inactive, MBNL1 CUG block inactive, S-ASM inh inactive, Menin MLL FP FL inactive and pAkt inh -112%.
Cc1cc(C)cc(N2C(=O)C3C4C=CC(C4)C3C2=O)c1 (stereo not drawn) was read as CXXC DNA block inactive, Menin MLL FP TR inactive, MBNL1 CUG block inactive, S-ASM inh inactive, Menin MLL FP FL inactive and pAkt inh -104.5%.
Screening Cc1ccc(NC(=O)NC(=S)NC(=O)c2ccccc2)cc1 returned CXXC DNA block inactive, Menin MLL FP TR inactive, MBNL1 CUG block inactive, S-ASM inh inactive, Menin MLL FP FL inactive and pAkt inh inactive.
For C(C#CCCCCCCCCC[n+]1ccccc1)#CCCCCCCCCC[n+]1ccccc1 the results were CXXC DNA block inactive, Menin MLL FP TR 32µM, MBNL1 CUG block inactive, S-ASM inh inactive, Menin MLL FP FL inactive and pAkt inh inactive.
`COC(=O)C1=C(O)C2(C(=O)O)CC(C(=O)OC)=C(O)C(C(=O)O)(C1)C2` gave CXXC DNA block inactive, MBNL1 CUG block inactive, S-ASM inh inactive, Menin MLL FP FL inactive and pAkt inh inactive.
`COc1ccc(NC(=O)CSc2nnc(Cc3cccn3C)n2CCc2ccccc2)c(OC)c1` gave CXXC DNA block inactive, Menin MLL FP TR inactive, MBNL1 CUG block inactive, S-ASM inh inactive, Menin MLL FP FL inactive and pAkt inh inactive.
